From the supplement of paper PMC12632987

B1: uchl1_122_7439 (protein)
chain: MLTIEVDVTSSLSPEGLAILREYASELLDNPEFEEELVSPGTLRLTFTGELKDLTPEQIREIANRALARAGADQSLTPNERVSLGNAIRRIARQVARARA
B2: uchl1_143_7454 (protein)
chain: GMVHMEVEVIHIEVSEEDTPEEIREKIMEAMKKAVEKGKAIRIIITVPPDANKRLMVNTTARRAAREFAQEYKDKLKYLEIYARDKETGKEDLIAEIINP
B3: uchl1_122_7450 (protein)
chain: SETVEVVGRREALEAIAAAIREVLAAFGAEVEVRIEELSPNTARLTVTIRLPPISDARLAELLEALEAAMRRLVEERGVPAATAGLAYSRVARAIRRAAA
B4: uchl1_122_7432 (protein)
chain: AETVTVIVPKEAAPIIVEVLKEVMAEHGATVEVELEELSENTVKITITIDTSGLTEEQVDAAVADLEERMAERFKEAGINSADAKNAVGRIARAIRRAGA
B5: uchl1_122_7441 (protein)
chain: MVTIEVEVSSSLSPEALAILAEAAAELLEDARVEVRELSPSTLLITITGRLKDLSPEEIREIENRALERLGRDQSLTPNQRVSAGNALRRLARQYARAKA
B6: uchl1_122_7430 (protein)
chain: TVTVEAVGRRETMETLAAVITEVLTAAGLTVEVRIEELSPTTARLTVTISGAPLSDAEVDALIEELRRRAAEAVERLGLDRATVGLAVGRVERGVRRLAA
B7: uchl1_122_7435 (protein)
chain: MITVEVLVTSSLSPAVLAIIKEYASRLLDNAEFELRRVDPGTLLLTVTGELKDVSDEEILAIRREAEERAAKDQTLTPNQRVSFGNALRRIARAVAKALA
B8: uchl1_122_7447 (protein)
chain: TVTVEVVGRRADIEAIAAVIRAVFAAAGIKVDVEIEELSPTTAKLTVTITVPPVTDEQVDATIAALAAAMAALVEAEGISRALAGIAFTRVERALRRAAA
B9: uchl1_122_7427 (protein)
chain: TATVEVVGRRETIETIAEIIREVAAEHGLEVEVRIEELSPTTARLVVTVRVPPISDEELAAFERALEERMARAVEEKGLSRAEVGIATTKVIRAVRRANA
B10: uchl1_122_7434 (protein)
chain: MITIEVDVSSSLSPEVLEIIKEFASRLLDNAEFEEEELSPGTRRLTITGELKDVSDEEILEIENEALERASKLQTLTPNERVSFGNALRRIARAVAKARA
B11: uchl1_122_7426 (protein)
chain: METVEVVGRRETIEALAELIREVAAEHGIEVEVRIEELSPTTARLVVTIRVPPISDEELDALIADLEARAAALVEEKGLPRAEVGIATTKIIRAIRRAAA
B12: uchl1_122_7433 (protein)
chain: MITIEVEVTSSLSPEALAILKEYAARLLDNAEFKEEKLSPGTLLLTVTGELKDVTDEEILAIENEALERASKMQTLTPNQRVSFGNALRRIARAVAKALA
B13: uchl1_122_7444 (protein)
chain: MLTVEVLVSSSLSEEVLEILEEYASKLLEDLEVEKKKVSPGTILITFTGELKDVSEEEIREIREEALERLSKLQNLTPNEKVSFGNALRRIERQVMQAKK
B14: GBRAPL2_93_7425 (protein)
chain: NEVKVTIKHLVDGELVKEEERTVSVEEAKELIKKKLEEAIAAGNKVIIEIDDEDTGWSFGDYVTDEEQAKKALERAKEILEDLAAEGKKVEVEIVIEKIT
B15: uchl1_122_7445 (protein)
chain: MLTVEVLVSSSMSPEVLAILEEYASRLLDDLEVEREKVSPGTVLLTFRGRLKDVSEEEIRAIREEALARLAKLQDLTPNEKVSFGNALRRIERQVMRARR
B16: uchl1_122_7436 (protein)
chain: MITIEVLVTSSLSPEGLAIIKDYAAKLLKDAEFKEEEVSPGTLLLTITGELKDVSDEEILEIRREAEERASKNQNLTPNERVSFGNALRRIARAVAKAKA
B17: uchl1_122_7446 (protein)
chain: MLTVEVLVSSSLSERVLEILEEYAAALLDNLEVEREEVSPGTRLLTFTGELKDVSEDEIRAIREEALARLAELQDLTPNEKVSFGNALRRIERQVMAARR
B18: uchl1_122_7429 (protein)
chain: MVRVEVVGRRRTVEALAEVIREVAARHGIDVRVEIEELSPTTARLVVDIRVPPMSDAALEAALADLERRAAELVERLGLSRAEVGIATTRIVRGIRRAAA
B19: uchl1_122_7428 (protein)
chain: METVEVVGRRRAIEAFAEIVREVAAEHGIAVEVEIEELSPTTARLTITFDVPPISDEELAAFEEDLARRVAEAVRELGLSPAEFGIAYTKVVRAVRRANA
B20: uchl1_122_7437 (protein)
chain: MITIEVLVSSSISEKVLEIIKKFASKLLKNPKFKIEQVSPGTLKITITGELKDVSEEEIREIYNEALEELGKLQDITPNEKVSANTALRKIARDVARARR
B21: uchl1_122_7451 (protein)
chain: SETVEVVGRRRDIELIAEAIKEVFEKFGVKVEVEIEELSPTTAKLTVTITVPPISDEELEALLAALEEAMRRLVEEEGVPRATAGLAYSRTARAVKRAAA
B22: uchl1_122_7440 (protein)
chain: MITIEIEVSSSLSEKGLEILAEAAKKLLDNAKIEVKEKSPSTKLITITGELKDLSEEEILEIENEALEEAGKDQSLTPNQRVSFGNALRRLAIQYAKAKA
B23: uchl1_122_7449 (protein)
chain: TETVEVVGRRADVEAIAATIRAVFASHGLTVDTTITELSPTTARLTVTVTLPPISDAQVAALEAALEAAMAALVEREGISRAFAGIATTRVIRAVRRAAA
B24: uchl1_122_7442 (protein)
chain: MLTIEVDVASSVSERTLEILKEYAEELLEDAEFSVEKKSPGTKLLTIKGKLKDVSDDEILEIENKALERAGKDQSITPNERVSFGNALRKIARQVARARA
B25: uchl1_122_7443 (protein)
chain: MLTIEVKVSSSLSERTLEILKKYAEKLLENPKFEVKELSPGTKLLTITGELKDVSDEEILEIRNEALEEAGKDQSITPNERVSFGNALRTISRQVARALA
B26: uchl1_122_7431 (protein)
chain: MKTVTVVVRKKDAPILIEIVREVAAEAGMKVEIEEEELSPNVVKLTITIDTTGLTEEQVEAAVEALERRVAEAMKETGSKSTDLRIAVGKIARAIRKAHA
B27: uchl1_122_7438 (protein)
chain: MLTIEVDVTSSLSPEGLEILKEYVSKLLDNPKFEEELVSPGTLRLIFTGELKDLTEEEIREIENEALEKAGANQSLTPNQRVSFGNAVRRIARQVAKARA
B28: uchl1_122_7448 (protein)
chain: TVTVEVVGRREDIELIAAVIREVFAAAGIEVDVEIEELSPTTARLVVTIRAPPMTDAQVDATIAALAAAMARLVEEAGISRALAGIAFTRVERALRRAAA
B29: GBRAPL2_93_7424 (protein)
chain: NKVELIVKYLENGKLVKEEREVVSVEEAKAKIEELLKEAVENGEKVSIEIEDKDTGWVFGDYVENEEQAKKALERAKEILEDLAEEGKEVEVTIVIEKIT
B30: uchl1_122_7453 (protein)
chain: TETVEVVGRRRDVEILAAVIREVFAAAGWTAEVTIEELSPTTARLVVTVTLPPASDEAVDALVAALEAAFREAVEKEGISRAFAGIAYTRVARAVRRAAA
B31: uchl1_122_7452 (protein)
chain: TETVEVVGRRKDIELIAAAIREVAAAAGWTADVEIEELSENTAKLTVTVTLPPVSDAAVDAAEAALEAAMRRLVEEEGLSRAFVGIATTRVIRAIRRAAA
B32: GBRAPL2_93_7423 (protein)
chain: MKVKVTVIELENGEVVRREERELSVEEAKELIRELLAEAIAAGNRVIIEIYDKETGWTFGYYAEDEEQAEKAYERTSEVLEDLAAEGKEVEVTITIERLE

Each binder was assayed against UCHL1, P09936 (assay: median log2 fold change of GCK-ALFA target abundance (FLAG IP / Myc IP barcode read proportion) (log2 ratio); each designed protein is fused to an ALFA-tag nanobody in HEK293 cells to bring the named protein to FLAG-tagged glucokinase (GCK); Myc marks an untargeted standard; higher = target protein stabilised (more abundant)). Conditions: target protein: 3xFLAG-MCP-GCK-ALFA reporter; HEK293 landing pad (RPLP).
Method in brief: (§1)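 The readout is target abundance, the per-binder median log2 ratio of FLAG to Myc barcode read proportions. It came from HEK293 landing-pad cells carrying a recombined ALFA-nanobody-fused binder library, induced with 2 μg mL^−1 doxycycline and transfected with a plasmid for a FLAG-tagged target and a Myc-tagged standard. After 48 h, lysates were immunoprecipitated with anti-FLAG and anti-Myc, and circular RNA barcodes were reverse transcribed, amplified and sequenced. Each barcode needed a proportion of at least 10^−7 in both replicates and each binder at least 3 barcodes per replicate, a pseudocount of 10^−6 was added, and the replicates were pooled.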

Sequence of UCHL1, P09936 (P09936 whole entry, looked up, the tested form may be a part): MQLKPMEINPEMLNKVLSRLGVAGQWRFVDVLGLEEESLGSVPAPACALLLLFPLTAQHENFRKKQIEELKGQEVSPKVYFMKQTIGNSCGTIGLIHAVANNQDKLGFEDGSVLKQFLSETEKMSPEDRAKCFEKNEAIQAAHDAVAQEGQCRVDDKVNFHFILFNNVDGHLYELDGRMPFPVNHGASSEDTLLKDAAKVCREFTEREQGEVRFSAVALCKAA

| Binder | median log2 fold change |
| --- | --- |
| B1 | 0.0949 |
| B2 | -0.0697 |
| B3 | 0.143 |
| B4 | 0.325 |
| B5 | 0.185 |
| B6 | 0.13 |
| B7 | -0.0374 |
| B8 | -0.15 |
| B9 | 0.284 |
| B10 | 0.213 |
| B11 | 0.214 |
| B12 | 0.0352 |
| B13 | 0.0563 |
| B15 | -0.026 |
| B16 | 0.0349 |
| B17 | -0.238 |
| B18 | 0.096 |
| B19 | -0.0204 |
| B20 | -0.0419 |
| B21 | -0.77 |
| B22 | 0.144 |
| B23 | 0.184 |
| B24 | 0.271 |
| B25 | 0.153 |
| B26 | -0.183 |
| B27 | 0.324 |
| B28 | 0.0437 |
| B30 | -0.0277 |
| B31 | 0.163 |

Each binder was assayed against GABARAPL2, P60520 in the same assay as above. Conditions: target protein: 3xFLAG-MCP-GCK-ALFA reporter; HEK293 landing pad (RPLP).
Method in brief: as §1

Sequence of GABARAPL2, P60520 (P60520 whole entry): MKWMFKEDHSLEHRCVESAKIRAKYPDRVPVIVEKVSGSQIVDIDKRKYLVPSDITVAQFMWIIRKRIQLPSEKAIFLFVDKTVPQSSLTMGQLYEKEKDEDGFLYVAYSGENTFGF

| Binder | median log2 fold change |
| --- | --- |
| B14 | -0.332 |
| B29 | 0.137 |
| B32 | -0.302 |
